Results filed as inconclusive are left out. The source made the active and inactive calls. Unless noted, calls follow the shape of the full dose curve.
Tests used:
[1] = Nuclear factor erythroid 2-related factor 2/antioxidant responsive element (Nrf2/ARE) small molecule agonists: qHTS cell viability counter screen in human keratinocytes (AID 1919968; active = well fitted curve in the direction sought with a large enough effect in the repeat runs; an effect the other way counts as inactive or inconclusive; also: nearly all actives have a fitted effect of over 55% in size)
In short: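 HaCaT ARE reporter line, 1,500 cells/well; 5 h settle, 37 C/5% CO2; cpd in DMSO pinned; 23 h exposure; CellTiter-Fluor, 1 h; fluorescence.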

[2] = Nuclear factor erythroid 2-related factor 2/antioxidant responsive element (Nrf2/ARE) small molecule agonists: luciferase reporter gene qHTS assay in human keratinocytes (AID 1919969); also: nearly all actives have a fitted effect of over 35% in size
[3] = molecular target: Gonadotropin-releasing hormone receptor (Homo sapiens) (UniProt P30968); assay: Human gonadotropin-releasing hormone receptor (GnRHR) small molecule agonists, calcium flux assay in GnRHR-HEK293 cells (AID 1920063); also: nearly all actives have a fitted effect of over 35% in size
In short: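 GnRHR-HEK293, 1500 cells/well, 18 h 37 C/5% CO2; Ca dye 1 h 37 C; cpd pinned (DMSO), agonist mode; kinetic FL 480/540, 3 min, 1 s reads; 15 conc, n=3.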

[4] = molecular target: KiSS-1 receptor (Homo sapiens) (UniProt Q969F8); assay: Human kisspeptin (KISS1R) small molecule agonists, calcium flux assay in KISS1R-HEK293 cells (AID 1920064; active = well fitted curve in the direction sought with a large enough effect in the repeat runs; an effect the other way counts as inactive or inconclusive)
In short: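 Stable human KISS1R HEK293 line; 18 h plating, 37 C/5% CO2; calcium dye 1 h 37 C; compound pin transfer; kinetic fluorescence Ex/Em 480/540, 3 min.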

[5] = G protein-coupled receptor (GPCR) small molecule agonists, calcium flux assay: HEK293 wild type cell line counter screen (AID 1920065)
In short: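 Kinetic fluorescence at Ex/Em 480/540, recorded every second over 3 min, served as the read-out after compound addition. Each compound was tested at 15 concentrations in triplicate on cells pre-loaded with calcium dye for 1 h.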

[6] = p53 small molecule agonists, cell-based qHTS assay with human liver microsomes (AID 1963577)
In short: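 Fluorescence of the beta-lactamase reporter in p53RE-bla cells, detected with LiveBLAzer substrate (2 h, room temperature, dark), served as the read-out after 16 h compound exposure at 37 C with human liver microsomes and NADPH, each 0.5 mg/mL final.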

[7] = p53 small molecule agonists, cell-based qHTS assay with rat liver microsomes (AID 1963578)
In short: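 Cells carrying a p53 response element–beta-lactamase reporter were plated and rested 5 h, then dosed with compound in DMSO plus rat liver microsomes and NADPH, each at 0.5 mg/mL final. After 16 h at 37 C, LiveBLAzer substrate was added for 2 h.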

[8] = p53 small molecule agonists, cell-based qHTS assay with human liver microsomes: qHTS cell viability counter screen (AID 1963579); also: nearly all actives have a fitted effect of over 45% in size
In short: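 Cytotoxicity counter screen: p53RE-bla, 4,000 cells/well; 5 h settle, 37 C/5% CO2; cpd + HLM 0.5 mg/mL + NADPH 0.5 mg/mL (final); 16 h, 37 C; CellTiter-Glo, 30 min RT, luminescence.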

[9] = p53 small molecule agonists, cell-based qHTS assay: qHTS cell viability counter screen (AID 1963581); also: nearly all actives have a fitted effect of over 45% in size
In short: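 HCT-116 p53RE-bla cells, 4,000/well, plated 5 h before compound pin transfer; 16 h at 37 C; bla substrate 2 h RT; then CellTiter-Glo, 30 min RT, luminescence.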

[10] = p53 small molecule agonists, cell-based qHTS assay (AID 1963582; active = well fitted activation curve with a large enough effect in the signal ratio in the repeat runs, not every such curve was filed as active; the % refers to the signal ratio)
In short: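 Reporter line: p53RE-bla. Pre-incubation 5 h, 37 C, 5% CO2; compound (DMSO, pin tool) 16 h, 37 C; B/G FRET substrate 2 h RT; fluorescence intensity read.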

[11] = molecular target: 5-hydroxytryptamine receptor 2A (Homo sapiens) (UniProt P28223); assay: 5-hydroxytryptamine receptor 2A (HTR2A) small molecule antagonists, cell-based qHTS assay (AID 1963586); also: nearly all actives have a fitted effect of over 45% in size
In short: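 Antagonist-mode intracellular calcium assay: DOI (4 nM) added after 5 min compound pre-incubation at room temperature to dye-loaded HTR2A-CHO cells. Fluorescence followed for 3 min, sampled every second.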

[12] = molecular target: 5-hydroxytryptamine receptor 2A (Homo sapiens) (UniProt P28223); assay: 5-hydroxytryptamine receptor 2A (HTR2A) small molecule agonists, cell-based qHTS assay (AID 1963587); also: nearly all actives have a fitted effect of over 30% in size
In short: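 Kinetic calcium-flux fluorescence (2 min, 1 sec intervals) after compound addition in agonist mode. HTR2A-CHO cells were cultured 18 h, then dye-loaded 1 h at 37 C.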

[13] = molecular target: Muscarinic acetylcholine receptor M1 (Homo sapiens) (UniProt P11229); assay: Cholinergic receptor muscarinic 1 (CHRM1) small molecule antagonists, cell-based qHTS assay (AID 1963588); also: nearly all actives have a fitted effect of over 40% in size
In short: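 CHRM1-CHO calcium-flux assay, antagonist mode. Cells were seeded 18 h, dye-loaded 1 h at 37 C and given compound for 5 min at RT, then acetylcholine was added at 50nM. FDSS fluorescence was read 3 min; 15 concentrations, three runs.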

[14] = cAMP Responsive Elements (CRE) small molecule agonists, cell-based qHTS assay (AID 1963590)
In short: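 HEK 293T CRE-bla, 2,000 cells/well, 18 h preincubation 37 C/5% CO2; cpds (DMSO) pinned, 3 h; LiveBLAzer B/G FRET substrate, 2 h RT.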

[15] = cAMP Responsive Elements (CRE) small molecule antagonists, cell-based qHTS assay (AID 1963591; active = well fitted inhibition curve with a large enough effect in the signal ratio in the repeat runs, not every such curve was filed as active; the % refers to the signal ratio)
In short: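 Beta-lactamase reporter read by FRET substrate (LiveBLAzer B/G) after 2 h at room temperature. CRE-bla HEK293T cells had received compound plus 0.25 uM (final) NKH477 for 3 h at 37 °C.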

[16] = molecular target: Beta-2 adrenergic receptor (Homo sapiens) (UniProt P07550); assay: Adrenergic beta2 receptor (ADRB2) small molecule antagonists, cell-based qHTS assay (AID 1963592); also: series mostly up to about 92 µM; nearly all actives have a fitted effect of over 50% in size
In short: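 Cells (CHO, stable ADRB2 overexpression) incubated 18-20hr at 37C; compounds added from DMSO; agonist mix (1nM isoproterenol, 100uM IBMX, 25uM Ro-20-1724) added; 0.5hr RT; d2-cAMP and anti-cAMP-cryptate added; 1hr RT; 665/615 nm read.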

[17] = molecular target: D(2) dopamine receptor (Homo sapiens) (UniProt P14416); assay: Dopamine D2 receptor (DRD2) small molecule agonists, cell-based qHTS assay (AID 1963594); also: nearly all actives have a fitted effect of over 35% in size
In short: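 cAMP accumulation in DRD2-HEK293 cells measured by HTRF after 1 h detection; compounds added 10 min before NKH477 (200nM […]) forskolin-analogue stimulation, 30 min at room temperature, with Ro20-1724 present at 0.1 mM final.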

[18] = molecular target: D(2) dopamine receptor (Homo sapiens) (UniProt P14416); assay: Dopamine D2 receptor (DRD2) small molecule antagonists, cell-based qHTS assay (AID 1963595; active = well fitted inhibition curve with a large enough effect in the signal ratio in the repeat runs, with a control signal flat; the % refers to the signal ratio)
In short: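 Readout: HTRF cAMP, cAMP-d2 competing with cellular cAMP for anti-cAMP cryptate, read after 1 h. Cells: DRD2-HEK293. Conditions: 0.1 mM Ro20-1724, 12 nM quinpirole, 200 nM NKH477, 30 min RT.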

[19] = p53 small molecule agonists, cell-based qHTS assay with rat liver microsomes: qHTS cell viability counter screen (AID 1963580); also: nearly all actives have a fitted effect of over 45% in size
In short: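 HCT-116 p53RE-bla, 4,000 cells/well, 5 h pre-incubation; cpd + rat liver microsomes 0.5 mg/mL + NADPH 0.5 mg/mL (final); 16 h, 37 C; CellTiter-Glo, 30 min RT; luminescence.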

[20] = molecular target: Beta-2 adrenergic receptor (Homo sapiens) (UniProt P07550); assay: Adrenergic beta2 receptor (ADRB2) small molecule agonists, cell-based qHTS assay (AID 1963593);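 also: CHO cells stably overexpressing human ADRB2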
In short: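 CHO cells stably over-expressing ADRB2 were plated overnight at 37C, then dosed with compounds plus a stimulation mix containing 100uM IBMX and 25uM Ro-20-1724 for 0.5hr at room temperature. cAMP was measured by HTRF competition, 1hr.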

Measured: Potency

Sequence of D(2) dopamine receptor (Homo sapiens) (P14416 whole entry, looked up): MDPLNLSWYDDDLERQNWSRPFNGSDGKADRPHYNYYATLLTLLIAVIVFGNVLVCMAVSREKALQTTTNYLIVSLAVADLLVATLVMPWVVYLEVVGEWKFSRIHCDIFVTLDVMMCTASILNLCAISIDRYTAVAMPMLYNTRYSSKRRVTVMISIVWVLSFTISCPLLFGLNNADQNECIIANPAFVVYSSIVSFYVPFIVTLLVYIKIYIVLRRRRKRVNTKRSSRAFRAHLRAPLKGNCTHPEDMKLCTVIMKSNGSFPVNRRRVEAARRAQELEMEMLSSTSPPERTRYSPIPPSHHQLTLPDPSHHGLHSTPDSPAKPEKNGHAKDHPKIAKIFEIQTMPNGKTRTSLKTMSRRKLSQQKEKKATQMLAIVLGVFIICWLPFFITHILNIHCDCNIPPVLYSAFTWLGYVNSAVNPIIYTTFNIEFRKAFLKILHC
Sequence of Beta-2 adrenergic receptor (Homo sapiens) (P07550 whole entry, looked up): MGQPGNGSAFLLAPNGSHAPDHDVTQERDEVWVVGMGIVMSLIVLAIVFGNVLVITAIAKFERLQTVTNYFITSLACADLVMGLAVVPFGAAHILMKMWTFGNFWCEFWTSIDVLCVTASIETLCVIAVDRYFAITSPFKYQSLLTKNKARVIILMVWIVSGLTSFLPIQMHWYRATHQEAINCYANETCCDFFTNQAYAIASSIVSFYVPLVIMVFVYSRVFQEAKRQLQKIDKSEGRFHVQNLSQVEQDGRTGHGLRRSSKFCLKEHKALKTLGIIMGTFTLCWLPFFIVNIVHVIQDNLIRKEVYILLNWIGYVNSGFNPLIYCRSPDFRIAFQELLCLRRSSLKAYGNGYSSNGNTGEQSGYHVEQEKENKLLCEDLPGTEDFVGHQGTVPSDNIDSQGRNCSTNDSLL
Sequence of 5-hydroxytryptamine receptor 2A (Homo sapiens) (P28223 whole entry, looked up): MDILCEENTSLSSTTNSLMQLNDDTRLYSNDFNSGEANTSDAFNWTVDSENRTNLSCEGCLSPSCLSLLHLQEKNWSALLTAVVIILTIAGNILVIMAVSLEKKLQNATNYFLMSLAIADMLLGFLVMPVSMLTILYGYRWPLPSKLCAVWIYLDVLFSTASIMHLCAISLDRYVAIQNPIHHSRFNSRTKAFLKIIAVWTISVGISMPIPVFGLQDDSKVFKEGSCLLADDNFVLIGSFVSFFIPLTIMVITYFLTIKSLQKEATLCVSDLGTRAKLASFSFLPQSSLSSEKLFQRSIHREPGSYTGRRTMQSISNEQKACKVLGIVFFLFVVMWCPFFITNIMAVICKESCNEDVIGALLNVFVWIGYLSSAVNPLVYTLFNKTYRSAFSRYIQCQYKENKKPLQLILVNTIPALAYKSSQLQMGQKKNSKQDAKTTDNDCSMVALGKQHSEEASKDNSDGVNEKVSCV
Sequence of KiSS-1 receptor (Homo sapiens) (Q969F8 whole entry, looked up): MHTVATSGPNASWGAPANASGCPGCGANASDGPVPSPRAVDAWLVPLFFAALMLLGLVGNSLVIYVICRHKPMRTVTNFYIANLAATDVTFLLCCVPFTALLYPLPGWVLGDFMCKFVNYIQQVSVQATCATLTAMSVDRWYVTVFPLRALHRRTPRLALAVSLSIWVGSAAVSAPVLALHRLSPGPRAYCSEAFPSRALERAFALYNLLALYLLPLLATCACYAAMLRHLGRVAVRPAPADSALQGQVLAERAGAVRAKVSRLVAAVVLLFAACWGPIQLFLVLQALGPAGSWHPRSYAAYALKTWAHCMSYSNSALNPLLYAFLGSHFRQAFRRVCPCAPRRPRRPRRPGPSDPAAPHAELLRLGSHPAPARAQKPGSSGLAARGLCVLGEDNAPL
Sequence of Gonadotropin-releasing hormone receptor (Homo sapiens) (P30968 whole entry, looked up): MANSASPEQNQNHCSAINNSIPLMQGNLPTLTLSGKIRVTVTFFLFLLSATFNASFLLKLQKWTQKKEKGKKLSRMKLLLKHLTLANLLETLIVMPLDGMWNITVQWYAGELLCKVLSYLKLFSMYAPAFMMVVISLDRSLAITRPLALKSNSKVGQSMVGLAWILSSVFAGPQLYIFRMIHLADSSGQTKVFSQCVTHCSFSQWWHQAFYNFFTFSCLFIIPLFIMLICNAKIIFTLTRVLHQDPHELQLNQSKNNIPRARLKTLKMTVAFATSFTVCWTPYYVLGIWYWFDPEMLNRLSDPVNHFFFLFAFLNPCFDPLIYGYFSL
Sequence of Muscarinic acetylcholine receptor M1 (Homo sapiens) (P11229 whole entry, looked up): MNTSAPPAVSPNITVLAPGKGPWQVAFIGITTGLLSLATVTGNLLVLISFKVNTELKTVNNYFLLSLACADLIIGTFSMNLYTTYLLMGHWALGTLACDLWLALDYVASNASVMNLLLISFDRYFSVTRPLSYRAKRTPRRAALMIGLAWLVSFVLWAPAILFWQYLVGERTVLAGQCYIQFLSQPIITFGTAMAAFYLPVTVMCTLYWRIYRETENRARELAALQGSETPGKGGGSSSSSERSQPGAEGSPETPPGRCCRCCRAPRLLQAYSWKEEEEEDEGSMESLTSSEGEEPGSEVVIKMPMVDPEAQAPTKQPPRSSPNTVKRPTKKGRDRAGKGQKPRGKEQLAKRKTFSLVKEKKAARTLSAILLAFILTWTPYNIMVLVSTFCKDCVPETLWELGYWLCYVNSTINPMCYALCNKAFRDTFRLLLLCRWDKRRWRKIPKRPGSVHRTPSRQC

COC(=O)CCCCC(=O)OC
not listed: [19] | [20]
inactive: all other assays above

Cc1c(N(C)CS(=O)(=O)O)c(=O)n(-c2ccccc2)n1C
not listed: [10] | [11] | [12] | [13] | [20]
inactive: all other assays above

Cc1cccc2ccccc12
not listed: [9]
inactive: all other assays above

CC(=O)Nc1nnc(S(N)(=O)=O)s1
not listed: [10] | [11] | [12] | [13]
inactive: all other assays above

O=C(c1ccccc1)c1ccc(O)c(O)c1O
not listed: [9] | [10]
inactive: all other assays above

Cc1cc(=O)n(-c2ccccc2)n1C
not listed: [10] | [11] | [12] | [13]
inactive: all other assays above

Cc1ccc2c(c1)C(=O)OC2=O
not listed: [9]
inactive: all other assays above

From PubChem BioAssay (Tox21)
